Inconclusive results are not listed. Entries that show only a call come without a potency. Values without a mark were called inactive. Calls of active or inactive are those of the source. The call rests on the fitted dose curve; in most records, active means well fitted cell-killing curve with a large enough effect; inconclusive means small, poorly fitted or top-dose-only effect, or effect the other way; inactive means flat fitted curve, though single readings scatter. Where a SMILES comes first, the peptide text is derived from it. The star is where a group is joined. AFC = O=c1cc(C(F)(F)F)c2ccc(N*)cc2o1
Experiments:
Assay in all cases: Primary qHTS to identify gynecologic anti-cancer compounds using libraries of approved drugs and bioactive compounds (AID 1345084); further: nearly all actives have a fitted effect of over 55% in size
C33A = conditions: Gynecologic cancer cell panel viability, ATPlite luminescence, 48 h; series mostly up to 57.5 µM
Summary of the method: (§1)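 In this quantitative HTS, cell killing is estimated from loss of ATP-dependent luciferase light. Cells see five compound concentrations over a 48 h exposure.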

CASKI = conditions: Gynecologic cancer cell panel viability, ATPlite luminescence, 48 h; series mostly up to 57.5 µM
Summary of the method: as §1

Es-2 = conditions: Gynecologic cancer cell panel viability, ATPlite luminescence, 48 h; series mostly up to 57.5 µM
Summary of the method: as §1

HeLa = conditions: Gynecologic cancer cell panel viability, ATPlite luminescence, 48 h; series mostly up to 57.5 µM
Summary of the method: as §1

Hek293T = conditions: Gynecologic cancer cell panel viability, ATPlite luminescence, 48 h, control line for the selectivity index; series mostly up to 57.5 µM
Summary of the method: as §1

CAOV3 = conditions: Gynecologic cancer cell panel viability, ATPlite luminescence, 48 h; series mostly up to 57.5 µM
Summary of the method: as §1
Potency means the concentration at half of the fitted maximal effect.

Cc1nc2sc(C(=O)NCc3ccncc3)c(N)c2c(C)c1Cl was tested, and the Potency (C33A) was “inactive”, the Potency (CASKI) was “inactive” and the Potency (Es-2) was “inactive”. For the same compound, the Potency (HeLa) was “inactive” and the Potency (Hek293T) was “inactive”.
In the case of Cc1ccc(NC(=O)c2ccc(CN3CC[C@H](N(C)C)C3)c(C(F)(F)F)c2)cc1Nc1nccc(-c2cncnc2)n1, the Potency (C33A) is reported as “inactive”, the Potency (CAOV3) is reported as “inactive” and the Potency (HeLa) is reported as “inactive”. For the same compound, the Potency (Hek293T) was “inactive”.
For COc1ccc(/C=C/C(=O)O[C@@H]2[C@@H](O)[C@@H](O)[C@H](O[C@@H]3C=C(CO)[C@H]4[C@H](O[C@@H]5O[C@H](CO)[C@@H](O)[C@H](O)[C@H]5O)OC=C[C@H]43)O[C@H]2C)cc1O, the Potency (C33A) was “inactive”, the Potency (CASKI) was “inactive” and the Potency (Es-2) was “inactive”. The Potency (HeLa) was “inactive” and the Potency (Hek293T) was “inactive”.
In the case of CC(C)Oc1ccc(C(=O)NC(CNC(=O)CN(C)C)Cc2ccc(-c3cn4cccc(C(C)O)c4n3)cc2)cc1Cl (stereo unspecified), the Potency (C33A) is reported as “inactive”, the Potency (CAOV3) is reported as “inactive” and the Potency (HeLa) is reported as 0.251 µM (active).
With C[C@@H]1O[C@@H](O[C@H]2[C@H](O[C@H]3CC[C@@]4(C)C(CC[C@]5(C)C4CC=C4[C@@H]6CC(C)(C)CC[C@]6(C(=O)O[C@@H]6OC[C@H](O)[C@H](O)[C@H]6O[C@@H]6O[C@@H](C)[C@H](O[C@@H]7O[C@H](CO)[C@@H](O)[C@H](O)[C@H]7O)[C@H](O)[C@H]6O)[C@H](O)C[C@]45C)C3(C)C)O[C@H](CO)[C@@H](O[C@@H]3OC[C@@H](O)[C@H](O)[C@H]3O)[C@@H]2O)[C@H](O)[C@H](O)[C@H]1O (stereo partly specified) the activity change, negative = cytotoxicity (C33A) was -7.19% [at 6.55 µM], the activity change, negative = cytotoxicity (CASKI) was 6.32% [at 6.55 µM] and the activity change, negative = cytotoxicity (Es-2) was 0.0947% [at 6.55 µM]. It also gave an activity change, negative = cytotoxicity (HeLa) of -17.4% [at 6.55 µM] and an activity change, negative = cytotoxicity (Hek293T) of 6.66% [at 6.55 µM].
C=C1C(=O)O[C@@H]2/C=C(\C)C(=O)/C=C/[C@](C)(O)C[C@@H](OC(=O)C(C)C)[C@@H]12 was tested, and the Potency (C33A) was 8.91 µM (active), the Potency (CAOV3) was 2.82 µM (active) and the Potency (Es-2) was 3.16 µM (active). The Potency (Hek293T) was 4.47 µM (active).
With O=C(/C=C/c1cccc(S(=O)(=O)Nc2ccccc2)c1)NO the Potency (C33A) was 11.2 µM (active), the Potency (CASKI) was 8.91 µM (active) and the Potency (Es-2) was 5.01 µM (active). For the same compound, the Potency (HeLa) was 4.47 µM (active).
For COC(=O)Cc1cc2c(c([N+](=O)[O-])c1)N(C(=O)CC[C@H](N)C(=O)O)CC2, the Potency (C33A) was “inactive”, the Potency (CAOV3) was “inactive” and the Potency (Es-2) was “inactive”. The Potency (HeLa) was “inactive” and the Potency (Hek293T) was “inactive”.
In the case of COc1ccc(-c2cnc3ccc(NCc4ccc(S(N)(=O)=O)cc4)nn23)cc1OC, the Potency (C33A) is reported as “inactive”, the Potency (CAOV3) is reported as “inactive” and the Potency (Es-2) is reported as “inactive”. The Potency (HeLa) was “inactive” and the Potency (Hek293T) was “inactive”.
Cc1ccc(S(=O)(=O)c2ccc([N+](=O)[O-])o2)cc1 was tested, and the Potency (C33A) was 11.2 µM (active), the Potency (CAOV3) was 11.2 µM (active) and the Potency (Es-2) was 8.91 µM (active). The Potency (Hek293T) was 8.91 µM (active).
CC[C@H](CO)Nc1nc(NCc2ccc(-c3ccccn3)cc2)c2ncn(C(C)C)c2n1 was tested, and the Potency (C33A) was 1.26 µM (active), the Potency (CASKI) was 2.51 µM (active) and the Potency (Es-2) was 0.794 µM (active). The Potency (HeLa) was 3.16 µM (active).
CC1=CC2C(CC1OC1OC(CO)C(O)C(O)C1O)C(C)CC(=O)C2C(C)C (stereo unspecified) was tested, and the Potency (C33A) was “inactive”, the Potency (CAOV3) was “inactive” and the Potency (Es-2) was “inactive”. The Potency (HeLa) was “inactive” and the Potency (Hek293T) was “inactive”.
In the case of FC(F)(F)c1ccc(Nc2nc(-c3c(C(F)(F)F)nc4ccccn34)cs2)cc1, the Potency (C33A) is reported as 20 µM (active), the Potency (CASKI) is reported as “inactive” and the Potency (Es-2) is reported as 2 µM (active). For the same compound, the Potency (HeLa) was 0.891 µM (active).
In the case of CC/C=C/CC1=C(CCCCC(CCC(=O)O)OC(C)=O)CCC1=O (stereo unspecified), the Potency (C33A) is reported as “inactive”, the Potency (CASKI) is reported as “inactive” and the Potency (Es-2) is reported as “inactive”. For the same compound, the Potency (HeLa) was “inactive” and the Potency (Hek293T) was “inactive”.
CC(=O)N[C@@H](Cc1c[nH]c2ccccc12)C(=O)N[C@@H](CCC(=O)O)C(=O)N[C@@H](Cc1cnc[nH]1)C(=O)N[C@@H](CC(=O)O)C(=O)Nc1ccc2c(C(F)(F)F)cc(=O)oc2c1 (Ac-WEHD-{AFC}) was tested, and the Potency (C33A) was “inactive”, the Potency (CASKI) was “inactive” and the Potency (Es-2) was “inactive”. The Potency (HeLa) was “inactive” and the Potency (Hek293T) was “inactive”.
With O=C(O)/C=C/c1ccc(-c2ccc(O)c(C34CC5CC(CC(C5)C3)C4)c2)cc1 the Potency (C33A) was 1.58 µM (active), the Potency (CASKI) was 1.78 µM (active) and the Potency (Es-2) was 0.631 µM (active). For the same compound, the Potency (HeLa) was 8.91 µM (active) and the Potency (Hek293T) was 2 µM (active).
Cc1cc(Nc2cc(N3CCN(C)CC3)nc(/C=C/c3ccccc3)n2)n[nH]1 was tested, and the Potency (C33A) was 28.2 µM (active), the Potency (CASKI) was 3.55 µM (active) and the Potency (Es-2) was “inactive”.
In the case of O=C(c1ccc(/C=C/c2n[nH]c3ccccc23)cc1)N1CCNCC1, the Potency (C33A) is reported as “inactive”, the Potency (CAOV3) is reported as “inactive” and the Potency (HeLa) is reported as 2.24 µM (active). The Potency (Hek293T) was “inactive”.
For c1ccc(-c2csc(N3CCOCC3)n2)cc1, the Potency (C33A) was “inactive”, the Potency (CASKI) was “inactive” and the Potency (Es-2) was “inactive”.
With CC1=C(CO)C(=O)O[C@@H]([C@@H](C)[C@H]2CC[C@H]3[C@@H]4C[C@H]5O[C@]56[C@@H](O)C=CC(=O)[C@]6(C)[C@H]4CC[C@]23C)C1 the Potency (C33A) was 4.47 µM (active), the Potency (CAOV3) was 8.91 µM (active) and the Potency (Es-2) was 11.2 µM (active). For the same compound, the Potency (Hek293T) was 11.2 µM (active).
With Cc1cc(C)c(CNC(=O)c2cc(-c3ccc(CN4CCOCC4)cc3)cc3c2cnn3C2CCCC2)c(=O)[nH]1 the Potency (C33A) was “inactive”, the Potency (CASKI) was “inactive” and the Potency (Es-2) was “inactive”. For the same compound, the Potency (HeLa) was “inactive” and the Potency (Hek293T) was “inactive”.
For CCOC(=O)C(CCc1ccccc1)NC1CSC(c2cccs2)CN(CC(=O)O)C1=O (stereo unspecified), the Potency (C33A) was “inactive”, the Potency (CASKI) was “inactive” and the Potency (Es-2) was “inactive”. The Potency (HeLa) was “inactive” and the Potency (Hek293T) was “inactive”.
In the case of C=C1CN(Cc2ccc(C(=O)Nc3ccccc3N)cc2)C(=O)c2ccccc21, the Potency (C33A) is reported as 2.82 µM (active), the Potency (CASKI) is reported as 4.47 µM (active) and the Potency (Es-2) is reported as 5.01 µM (active). The Potency (HeLa) was 3.55 µM (active) and the Potency (Hek293T) was 2.24 µM (active).
For COc1ccccc1Oc1ccc(N(Cc2cccnc2)S(=O)(=O)CC(F)(F)F)cc1, the Potency (C33A) was “inactive”, the Potency (CASKI) was “inactive” and the Potency (Es-2) was “inactive”. The Potency (HeLa) was “inactive” and the Potency (Hek293T) was “inactive”.
